# Source: PubChem BioAssay AID2283127 (EPA ToxCast)
# Results filed as inconclusive are left out. Calls of active or inactive are those of the source. How the source made its calls: active means hit-call score of the fitted dose curve at least 0.9, where 1 is the maximum; inconclusive means response in the unintended direction; inactive means score below 0.9.
# Target: human AKT serine/threonine Kinase 3 (AKT3), AKT3 (gene 10000) (UniProt Q9Y243)
# Test: NVS_ENZ_hAKT3: NovaScreen (NVS) Enzymatic Assay for human AKT serine/threonine Kinase 3 (AKT3)
# Description: NVS_ENZ_hAKT3 is a biochemical, single-readout assay that uses extracted gene-proteins in a cell-free assay. Measurements were taken 1 hour after chemical dosing in a 384-well plate.NVS_ENZ_hAKT3 is one of one assay component(s) measured or calculated from the NVS_ENZ_hAKT3 assay. It is designed to make measurements of enzyme activity, a form of enzyme reporter, as detected with fluorescence intensity signals by Fluorescence and electrophoretic mobility shift technology.Data from the assay component NVS_ENZ_hAKT3 was analyzed into 1 assay endpoint. This assay endpoint, NVS_ENZ_hAKT3, was analyzed in the positive analysis fitting direction relative to DMSO as the negative control and baseline of activity. Using a type of enzyme reporter, loss-of-signal activity can be used to understand changes in the enzymatic activity as they relate to the gene AKT3. Furthermore, this assay endpoint can be referred to as a primary readout, because this assay has produced multiple assay endpoints where this one serves a enzymatic activity function. To generalize the intended target to other relatable targets, this assay endpoint is annotated to the kinase intended target family, where the subfamily is serine/threonine kinase. […]
# human AKT serine/threonine Kinase 3 (AKT3), AKT3 (gene 10000), sequence (Q9Y243 whole entry, looked up): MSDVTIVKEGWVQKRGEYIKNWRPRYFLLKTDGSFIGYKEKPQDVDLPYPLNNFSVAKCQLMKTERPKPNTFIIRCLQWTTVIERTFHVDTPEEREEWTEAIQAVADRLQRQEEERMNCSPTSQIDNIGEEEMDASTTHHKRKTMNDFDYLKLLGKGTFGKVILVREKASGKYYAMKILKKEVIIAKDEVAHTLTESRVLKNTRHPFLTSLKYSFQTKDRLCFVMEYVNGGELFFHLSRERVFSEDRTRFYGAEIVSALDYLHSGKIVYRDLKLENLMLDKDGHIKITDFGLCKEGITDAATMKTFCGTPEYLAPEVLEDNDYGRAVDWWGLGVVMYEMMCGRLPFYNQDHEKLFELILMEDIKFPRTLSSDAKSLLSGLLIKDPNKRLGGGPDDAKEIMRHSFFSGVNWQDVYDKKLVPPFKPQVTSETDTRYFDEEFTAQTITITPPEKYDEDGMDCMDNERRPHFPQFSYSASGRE
Compound,AC50,outcome
S=C([S-])NCCNC(=S)[S-].[Mn+2],25 µM (active),–
CN(C)C(=S)SSC(=S)N(C)C,–,inactive
